Assay outcomes: PubChem, The Scripps Research Institute Molecular Screening Center
UHRF1 MBD2 ctr: UHRF1 methyl-DNA binding inhibition; Q96T88; UHRF1 binding to methylated oligo, TR-FRET; inhibition, % at 4.4 µM; 0.75% of 370,000 active; in the data active = inhibition above about 21%;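 also: UHRF1 SRA domain binding a hemimethylated CpG hairpin DNA probe; 0% = median of test compound wells and 100% = reference inhibitor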
PRMT1 FP inh: blocks human protein arginine methyltransferase 1; inhibition, % at 2.79 µM; Q99873; recombinant PRMT1, activity-based probe fluorescence polarization; 1.3% of 370,000 active; AID 652257;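 active = inhibition above about 21% made by adding two undisclosed values, limit read from the data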
LEDGF integ inh: blocks HIV-1 LEDGF/p75-dependent DNA integration; TR-FRET IN-LEDGF/p75 DNA integration, Eu/Cy5; inhibition, % at 3.7 µM; 0.64% of 370,000 active; AID 743269;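 active = inhibition above the screen-wide mean plus 3 SD, cut at about 13% in these data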;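 also: signal is the Cy5 over europium emission ratio at 671 and 618 nm; 0% = plate median of compound wells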
ABHD5 PLIN5 PPI: ABHD5-PLIN5 protein interaction inhibition | Q00G26+Q8WTS1 | Split G. princeps luciferase complementation, luminescence, 4 h | inhibition, % at 4 µM | 0.78% of 360,000 active | AID 602281;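 active = inhibition above the mean inhibition across every tested compound plus 3 SD, cut at about 22% in these data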;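 also: 0% = DMSO only wells and the 100% control is not disclosed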
rCAG binder: r(CAG) repeat RNA binding; 1.3% of 370,000 active; inhibition, % at 3 µM; AID 651821; TO-PRO-1 dye displacement fluorescence;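 active = inhibition above the plate cutoff, the mean of all test compounds on that plate plus 3 SD, cut at about 35% in these data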;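 also: 0% = DMSO alone and 100% = 100 µM mitoxantrone as full dye displacement; higher means more dye released from RNA so lower well fluorescence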
MBD2 inh: blocks human MBD2 binding to methylated DNA; Q9UBB5; TR-FRET, MBD2 binding to methylated oligonucleotide; inhibition, % at 4.4 µM; 0.31% of 370,000 active; AID 686964; in the data active = inhibition above about 13%
ABHD5-PLIN5 conf: confirmation of human ABHD5-PLIN5 interaction inhibitors; 67% of 2,200 active; shares compounds with ABHD5 PLIN5 PPI; inhibition, % at 4 µM; biochemical ABHD5-PLIN5 interaction, luminescence; AID 651612; in the data active = inhibition above about 23%;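 also: 0% = DMSO vehicle wells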
HNF4 counter: active in HNF4 split-luciferase counter-screen for ABHD5-PLIN5 inhibitors. shares compounds with ABHD5 PLIN5 PPI. HNF4 dimerization, luminescence, biochemical. inhibition, % at 4 µM. 77% of 2,200 active. AID 651674;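 active = mean inhibition across replicate wells exceeding the computed hit threshold, cut at about 13% in these data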;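 also: light from luciferase halves that rejoin when HNF4 fusion proteins dimerize; 0% = DMSO only wells and the 100% control is not given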
Target sequence (P41235 whole entry, looked up, the tested form may be a part): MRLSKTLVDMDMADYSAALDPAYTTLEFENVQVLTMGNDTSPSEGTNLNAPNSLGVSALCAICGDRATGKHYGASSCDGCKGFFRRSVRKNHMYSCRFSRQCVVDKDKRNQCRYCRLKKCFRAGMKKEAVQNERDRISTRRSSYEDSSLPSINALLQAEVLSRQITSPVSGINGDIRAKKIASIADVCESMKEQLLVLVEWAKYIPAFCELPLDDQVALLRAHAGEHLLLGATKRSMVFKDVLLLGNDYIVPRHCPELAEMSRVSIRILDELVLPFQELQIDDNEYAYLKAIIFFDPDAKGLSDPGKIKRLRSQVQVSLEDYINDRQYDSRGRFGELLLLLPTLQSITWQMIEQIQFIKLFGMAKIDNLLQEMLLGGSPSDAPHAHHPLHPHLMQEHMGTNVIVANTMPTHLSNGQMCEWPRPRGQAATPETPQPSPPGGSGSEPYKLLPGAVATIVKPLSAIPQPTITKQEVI
The depositor's hits bear a star; / = no result given. An excerpt weighted towards active compounds, which were near 4.1% of everything screened.

SMILES	UHRF1 MBD2 ctr	PRMT1 FP inh	LEDGF integ inh	ABHD5 PLIN5 PPI	rCAG binder	MBD2 inh	ABHD5-PLIN5 conf	HNF4 counter
CCOC(=O)[C@]12Cc3cc(C)ccc3[C@H]1N(CCC(=O)OC)C(=O)c1ccccc12	13	-4	3	14	1	1	/	/
Clc1cc(Cl)cc(CN2Cc3ccccc3-n3nncc3C2)c1	0	-3	2	/	-2	-1	/	/
CN1C(=O)C(=Cc2ccccc2Oc2ccc(Cl)cc2)C(=O)N(C)C1=O	-3	21*	-3	32*	3	-3	55*	52*
CCOC(=O)[C@]12Cc3ccc(C)cc3[C@H]1N(C1CCCCC1)C(=O)c1cc(OC)ccc12	-3	0	1	43*	3	-2	41*	46*
CN(C)CC(C(=O)Cc1ccccc1)c1ccccc1 (stereo not given)	2	12	6	37*	0	-1	16	92*
COc1ccc(C(=O)CN2CCOCC2)cc1F	-2	0	-1	31*	0	1	-3	9
O=C1NC(=O)N(Cc2ccccc2)C(=O)/C1=C/c1cnc(-c2ccccc2)nc1	-5	7	-1	16	13	3	/	/
CCCCCCCCn1sccc1=O	-15	18	7	90*	3	-10	89*	107*
CCOc1cc(CNCCc2c[nH]c3ccccc23)cc(Cl)c1OC	7	3	-4	11	-4	1	/	/
COC(=O)C1=C(c2cccc(OC)c2OC)C[C@@H]2CC[C@H]1N2C(=O)NCc1ccc(C(F)(F)F)cc1	-1	2	-1	3	-8	-3	/	/
N=Cc1c(O)n(-c2ccccc2)c(=O)n(-c2ccccc2)c1=O	4	3	1	0	-5	-5	/	/
CCOC(=O)[C@]12Cc3c(cc(OC)c(OC)c3OC)[C@H]1N(C1CCCCC1)C(=O)c1ccccc12	-1	1	-4	39*	-1	-2	20	32*
N#Cc1ccc(NC(=O)CN2C(=O)NC3(CCCCCCC3)C2=O)cc1Cl	0	-5	3	-3	5	1	/	/
CCOC(=O)[C@]12Cc3ccc(C)cc3[C@H]1N(C1CCCCC1)C(=O)c1ccccc12	-1	0	1	40*	2	-9	30*	21*
CN1C(=O)/C(=C\c2ccc(N3CCCCCC3)cc2)C(=O)NC1=S	2	4	5	5	4	0	/	/
O=C(N=Nc1c(O)[nH]c(=O)[nH]c1=O)C1COc2cc3ccccc3cc2O1 (stereo not given)	-12	0	4	-12	-1	-1	/	/
O=C1/C(=C\c2ccc(Cl)c(Cl)c2)N2CCC1CC2	3	3	-8	4	-4	5	/	/
C=CCN1C(=O)NC(=O)/C(=C/c2c(CCN(C)C(=O)c3ccccc3)cc3c(c2OC)OCO3)C1=O	-6	10	2	26*	-2	0	9	18*
CCOC(=O)[C@]12Cc3cc(C)ccc3[C@H]1N(C1CCCCC1)C(=O)c1ccccc12	-2	-1	1	48*	4	1	21	39*
CC(C)(O)/C=C/C(=O)C(C)(O)C1C(O)CC2(C)C3CC=C4C(C=C(O)C(=O)C4(C)C)C3(C)C(=O)CC12C (stereo not given)	-1	-6	3	42*	-1	-4	68*	50*
C=CC1CN2CCC1CC2C(OC(C)=O)c1ccnc2ccc(OC)cc12 (stereo not given)	-4	-1	-3	-1	-7	3	/	/
CCCCCCCSc1cc(OC)c(CCN(C)C)cc1OC	-2	-3	0	28*	-3	-4	17	1
Cn1cc(/C=C2\C(=O)NC(=O)N(c3ccccc3)C2=O)c2ccccc21	-3	6	0	29*	0	-4	14	15*
